# Measured values reported in PubChem BioAssay AID1159580 (chemical genetic matrix, 2015).
# The campaign covered roughly 5,500 compounds. About 2,000 (36%) were called active. Another 18% or so got no clear call; they are omitted. The list shows a part of the results. Values without a mark were called inactive. Cut-off read from the data, not from the text of the source: active = normalized growth mostly below about 0.91 (no sharp cut-off); inconclusive = no clear call, values can overlap the other calls; inactive = mostly above about 0.92.
# Test: chemical genetic growth profiling, strain panel (AID 1159580);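 note: tested at 20 µM; growth read once vehicle control cultures reached saturation at 30 °C; 1 = growth at the plate median or of vehicle wells; lower values mean less growth of the strain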
# Conditions: growth OD
smiles,measurement,setting,value
CC1=C(C(C)O)C2=NC1C=c1[nH]c(c(C)c1C(C)O)=Cc1[nH]c(c(CCC(=O)O)c1C)C=c1[nH]c(c(C)c1CCC(=O)O)=C2 (stereo not drawn),normalized growth,"S. cerevisiae deletion strains, locus YJL187C, strain SWE1, stronger effect = lower value",0.995
same,normalized growth,"S. cerevisiae deletion strains, locus YJR043C, strain POL32, stronger effect = lower value",0.93
same,normalized growth,"S. cerevisiae deletion strains, locus YJR066W, strain TOR1, stronger effect = lower value",1.02
same,normalized growth,"S. cerevisiae deletion strains, locus YKL009W, strain mrt4, stronger effect = lower value",1.04
same,normalized growth,"S. cerevisiae deletion strains, locus YKL068W, stronger effect = lower value",1.01
same,normalized growth,"S. cerevisiae deletion strains, locus YKL085W, strain MDH1 (second series), stronger effect = lower value",1.02
same,normalized growth,"S. cerevisiae deletion strains, locus YKL085W, strain MDH1, stronger effect = lower value",1.02
same,normalized growth,"S. cerevisiae deletion strains, locus YKL160W, strain elf1, stronger effect = lower value",0.99
same,normalized growth,"S. cerevisiae deletion strains, locus YKL190W, strain CNB1, stronger effect = lower value",1
same,normalized growth,"S. cerevisiae deletion strains, locus YKR001C, strain vps1, stronger effect = lower value",1
same,normalized growth,"S. cerevisiae deletion strains, locus YKR026C, strain gcn3, stronger effect = lower value",0.989
same,normalized growth,"S. cerevisiae deletion strains, locus YKR091W, strain srl3, stronger effect = lower value",1
same,normalized growth,"S. cerevisiae deletion strains, locus YLL001W, strain dnm1, stronger effect = lower value",0.988
same,normalized growth,"S. cerevisiae deletion strains, locus YLL026W, stronger effect = lower value",0.992
same,normalized growth,"S. cerevisiae deletion strains, locus YLL041C, strain sdh2, stronger effect = lower value",0.995
same,normalized growth,"S. cerevisiae deletion strains, locus YLR027C, strain aat2, stronger effect = lower value",0.982
same,normalized growth,"S. cerevisiae deletion strains, locus YLR039C, strain RIC1, stronger effect = lower value",1.04
same,normalized growth,"S. cerevisiae deletion strains, locus YLR058C, strain SHM2, stronger effect = lower value",1
same,normalized growth,"S. cerevisiae deletion strains, locus YLR102C, strain apc9, stronger effect = lower value",1.02
same,normalized growth,"S. cerevisiae deletion strains, locus YLR113W, strain HOG1, stronger effect = lower value",1.19 [resistant] (active)
same,normalized growth,"S. cerevisiae deletion strains, locus YLR221C, strain rsa3, stronger effect = lower value",0.967
same,normalized growth,"S. cerevisiae deletion strains, locus YLR258W, strain gsy2, stronger effect = lower value",0.996
same,normalized growth,"S. cerevisiae deletion strains, locus YLR262C, strain YPT6 (second series), stronger effect = lower value",1.06
same,normalized growth,"S. cerevisiae deletion strains, locus YLR262C, strain YPT6, stronger effect = lower value",1.01
same,normalized growth,"S. cerevisiae deletion strains, locus YLR268W, strain sec22, stronger effect = lower value",1.01
same,normalized growth,"S. cerevisiae deletion strains, locus YLR320W, strain mms22, stronger effect = lower value",0.938
same,normalized growth,"S. cerevisiae deletion strains, locus YLR330W, strain CHS5, stronger effect = lower value",1.01
same,normalized growth,"S. cerevisiae deletion strains, locus YLR342W, strain FKS1 (second series), stronger effect = lower value",0.995
same,normalized growth,"S. cerevisiae deletion strains, locus YLR342W, strain FKS1, stronger effect = lower value",0.987
same,normalized growth,"S. cerevisiae deletion strains, locus YLR357W, strain rsc2, stronger effect = lower value",0.923
same,normalized growth,"S. cerevisiae deletion strains, locus YLR370C, strain arc18, stronger effect = lower value",0.988
same,normalized growth,"S. cerevisiae deletion strains, locus YLR371W, strain rom2, stronger effect = lower value",1.02
same,normalized growth,"S. cerevisiae deletion strains, locus YLR384C, strain iki3, stronger effect = lower value",0.99
same,normalized growth,"S. cerevisiae deletion strains, locus YLR418C, strain cdc73, stronger effect = lower value",0.937
same,normalized growth,"S. cerevisiae deletion strains, locus YML016C, strain PPZ1, stronger effect = lower value",1.01
same,normalized growth,"S. cerevisiae deletion strains, locus YML032C, strain rad52, stronger effect = lower value",1
same,normalized growth,"S. cerevisiae deletion strains, locus YML120C, strain ndi1, stronger effect = lower value",1
same,normalized growth,"S. cerevisiae deletion strains, locus YML124C, strain tub3, stronger effect = lower value",1.02
same,normalized growth,"S. cerevisiae deletion strains, locus YMR058W, strain fet3, stronger effect = lower value",0.943
same,normalized growth,"S. cerevisiae deletion strains, locus YMR078C, strain ctf18, stronger effect = lower value",1.03
same,normalized growth,"S. cerevisiae deletion strains, locus YMR125W, strain sto1, stronger effect = lower value",1
same,normalized growth,"S. cerevisiae deletion strains, locus YMR129W, stronger effect = lower value",0.986
same,normalized growth,"S. cerevisiae deletion strains, locus YMR205C, strain PFK2, stronger effect = lower value",0.943
same,normalized growth,"S. cerevisiae deletion strains, locus YMR223W, strain ubp8, stronger effect = lower value",0.976
same,normalized growth,"S. cerevisiae deletion strains, locus YMR231W, strain pep5, stronger effect = lower value",0.98
same,normalized growth,"S. cerevisiae deletion strains, locus YMR307W, strain GAS1, stronger effect = lower value",0.82
same,normalized growth,"S. cerevisiae deletion strains, locus YNL067W, strain RPL9B, stronger effect = lower value",0.996
same,normalized growth,"S. cerevisiae deletion strains, locus YNL071W, strain lat1, stronger effect = lower value",0.963
same,normalized growth,"S. cerevisiae deletion strains, locus YNL183C, strain NPR1, stronger effect = lower value",1.02
same,normalized growth,"S. cerevisiae deletion strains, locus YNL209W, strain ssb2, stronger effect = lower value",0.999
same,normalized growth,"S. cerevisiae deletion strains, locus YNL233W, strain BNI4, stronger effect = lower value",0.994
same,normalized growth,"S. cerevisiae deletion strains, locus YNL248C, strain rpa49, stronger effect = lower value",0.971
same,normalized growth,"S. cerevisiae deletion strains, locus YNL250W, strain rad50, stronger effect = lower value",1.03
same,normalized growth,"S. cerevisiae deletion strains, locus YNL271C, strain bni1, stronger effect = lower value",1.01
same,normalized growth,"S. cerevisiae deletion strains, locus YNL298W, strain CLA4, stronger effect = lower value",1.02
same,normalized growth,"S. cerevisiae deletion strains, locus YNL307C, strain MCK1, stronger effect = lower value",1.02
same,normalized growth,"S. cerevisiae deletion strains, locus YNL322C, strain KRE1 (second series), stronger effect = lower value",0.99
same,normalized growth,"S. cerevisiae deletion strains, locus YNR049C, strain mso1, stronger effect = lower value",0.998
same,normalized growth,"S. cerevisiae deletion strains, locus YNR052C, strain pop2, stronger effect = lower value",1.02
same,normalized growth,"S. cerevisiae deletion strains, locus YOL012C, strain htz1",0.754
same,normalized growth,"S. cerevisiae deletion strains, locus YOL147C, strain pex11, stronger effect = lower value",1.01
same,normalized growth,"S. cerevisiae deletion strains, locus YOR001W, strain rrp6, stronger effect = lower value",1
same,normalized growth,"S. cerevisiae deletion strains, locus YOR061W, strain CKA2, stronger effect = lower value",1.01
same,normalized growth,"S. cerevisiae deletion strains, locus YOR069W, strain VPS5, stronger effect = lower value",1.01
same,normalized growth,"S. cerevisiae deletion strains, locus YOR070C, strain gyp1, stronger effect = lower value",0.989
same,normalized growth,"S. cerevisiae deletion strains, locus YOR080W, strain dia2, stronger effect = lower value",0.987
same,normalized growth,"S. cerevisiae deletion strains, locus YOR083W, strain WHI5, stronger effect = lower value",0.986
same,normalized growth,"S. cerevisiae deletion strains, locus YOR106W, strain vam3, stronger effect = lower value",0.94
same,normalized growth,"S. cerevisiae deletion strains, locus YOR136W, strain idh2, stronger effect = lower value",1.01
same,normalized growth,"S. cerevisiae deletion strains, locus YOR144C, strain elg1, stronger effect = lower value",1.02
same,normalized growth,"S. cerevisiae deletion strains, locus YOR184W, strain ser1, stronger effect = lower value",0.972
same,normalized growth,"S. cerevisiae deletion strains, locus YOR231W, strain MKK1, stronger effect = lower value",1.13
same,normalized growth,"S. cerevisiae deletion strains, locus YOR265W, strain rbl2, stronger effect = lower value",0.995
same,normalized growth,"S. cerevisiae deletion strains, locus YOR270C, strain vph1, stronger effect = lower value",0.915
same,normalized growth,"S. cerevisiae deletion strains, locus YOR290C, strain snf2, stronger effect = lower value",0.984
same,normalized growth,"S. cerevisiae deletion strains, locus YOR316C, strain cot1, stronger effect = lower value",1.02
same,normalized growth,"S. cerevisiae deletion strains, locus YPL051W, strain arl3, stronger effect = lower value",0.984
same,normalized growth,"S. cerevisiae deletion strains, locus YPL055C, strain LGE1, stronger effect = lower value",0.973
same,normalized growth,"S. cerevisiae deletion strains, locus YPL078C, strain atp4, stronger effect = lower value",0.996
same,normalized growth,"S. cerevisiae deletion strains, locus YPL106C, strain sse1, stronger effect = lower value",0.93
same,normalized growth,"S. cerevisiae deletion strains, locus YPL240C, strain hsp82, stronger effect = lower value",0.996
same,normalized growth,"S. cerevisiae deletion strains, locus YPL256C, strain CLN2, stronger effect = lower value",1.07
same,normalized growth,"S. cerevisiae deletion strains, locus YPR119W, strain clb2, stronger effect = lower value",1.02
same,normalized growth,"S. cerevisiae deletion strains, locus YPR141C, strain kar3, stronger effect = lower value",1.05
same,normalized growth,"S. cerevisiae deletion strains, locus YPR163C, strain tif3, stronger effect = lower value",1.01
same,normalized growth,"S. cerevisiae deletion strains, locus YPR167C, strain met16, stronger effect = lower value",1
same,normalized growth,"S. cerevisiae deletion strains, strain wtn01, stronger effect = lower value",0.981
same,normalized growth,"S. cerevisiae strains, strain wild type, stronger effect = lower value",0.968
